# Measurements reported in PubChem BioAssay AID1220 (Sanford-Burnham Center for Chemical Genomics, 2008).
# The campaign covered roughly 190,000 compounds. About 1,300 (0.68%) were called active. Shown is part of a subset that was picked to be rich in actives. Values without a mark were called inactive. Cut-off read from the data, not from the text of the source: active = inhibition above about 50%; inactive = the rest.
# Molecular target: Mannose-6-phosphate isomerase (Homo sapiens) (UniProt P34949)
# Sequence (P34949 whole entry, looked up): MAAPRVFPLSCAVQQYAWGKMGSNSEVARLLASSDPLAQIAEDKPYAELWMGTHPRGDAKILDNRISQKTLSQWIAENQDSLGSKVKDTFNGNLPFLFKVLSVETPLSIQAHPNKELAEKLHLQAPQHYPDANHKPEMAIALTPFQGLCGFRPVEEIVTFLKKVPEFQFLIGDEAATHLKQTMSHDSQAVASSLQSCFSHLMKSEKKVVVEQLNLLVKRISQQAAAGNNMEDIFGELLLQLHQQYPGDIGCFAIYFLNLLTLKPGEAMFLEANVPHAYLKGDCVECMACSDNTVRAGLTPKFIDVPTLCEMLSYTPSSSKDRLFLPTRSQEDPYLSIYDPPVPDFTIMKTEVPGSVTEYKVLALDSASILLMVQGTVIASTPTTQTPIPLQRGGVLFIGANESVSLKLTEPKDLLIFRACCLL
# Test: human PMI inhibitors, high substrate, primary screen, biochemical, fluorescence intensity, high mannose 6-phosphate (AID 1220)
# Conditions: recombinant PMI enzyme, coupled fluorescence intensity; at 20 µM; stronger effect = higher value
row,SMILES,inhibition
1,CCn1nnnc1-c1ccc(OC)c(S(=O)(=O)Nc2ccc(C)c(C)c2)c1,-3.8%
2,Fc1ccc2nc(N3CCOCC3)sc2c1,-5.9%
3,Cn1cc(C(c2ccccn2)c2cn(C)c3ccccc23)c2ccccc21,-0.8%
4,Cc1ccc(C)c(-n2[nH]c3c4c(ccc3c2=O)C(=O)c2ccccc2C4=O)c1,58% (active)
5,Cc1ccc(-c2nc(CN(CC3CCC3)CC3CCCO3)c(C)o2)s1 (centres undefined),5.6%
6,CCC(=O)OCCNc1cc(Sc2nccn2C)c2nonc2c1[N+](=O)[O-],50.8% (active)
7,Cc1cccc(C(=O)NC2CCN(CC(=O)NCc3cccs3)CC2)c1,-0.6%
8,CSc1ccccc1NC(=O)c1onc(C)c1Cl,-2.4%
9,CCCC(=O)Nc1ccc(S(=O)(=O)Nc2cc(C)nc(C)n2)cc1,4.9%
10,COc1ccc(C(=O)Nc2cccc(C(C)=O)c2)cc1OC,-4.1%
11,NC(=S)Nc1cc2ccccc2c2ccccc12,65.4% (active)
12,COC(=O)c1cccc(NS(C)(=O)=O)c1C,-5.8%
13,OCc1ccc(O)c2ncccc12,28.8%
14,CNC(=O)NC(=O)C(C)OC(=O)CCCSc1nc2ccccc2s1 (centres undefined),4.7%
15,Cc1nc2nc(SCC(=O)N3CCOCC3)nn2c(C)c1Cc1c(F)cccc1Cl,18.6%
16,O=C(NCCCN1CCOCC1)C(Sc1ccccc1)c1ccccc1 (centres undefined),9.2%
17,COc1ccc(N=Cc2cc3c(cc2O)OC(N)=C(C#N)C3c2ccccc2)cc1 (centres undefined),50.4% (active)
18,Cc1cccc(OC(=O)CCN2C(=O)C3C4C=CC(C5CC45)C3C2=O)c1C (centres undefined),-6.4%
19,O=C(COc1cccc2cccnc12)Nc1ccccc1,5.4%
20,COc1cc(CNCC2CCCO2)ccc1OCC(N)=O (centres undefined),-5.5%
21,O=C(C1CCN(c2nc3nonc3nc2N2CCCCC2)CC1)N1CCOCC1,14.3%
22,Cc1ccc(N=Cc2cc(Br)cc(Cl)c2O)cc1,50.8% (active)
23,O=[N+]([O-])c1ccccc1-c1ccc(/C=N/n2cnnc2)o1,51.1% (active)
24,O=C(C1CCCO1)N(c1ccc(F)cc1)C1C=CS(=O)(=O)C1 (centres undefined),52.9% (active)
25,Cc1ccc(OC(=O)C(F)(F)F)c2c1NCCC2,11.5%

row,SMILES,inhibition
1,O=[N+]([O-])c1ccccc1S(=O)(=O)N1CCN(Cc2ccsc2)CC1,7.8%
2,O=[N+]([O-])c1ccc(Oc2ccc(F)cc2)c2ccncc12,17.6%
3,COc1cc(N=c2ssnc2Cl)cc(OC)c1,27.3%
4,Clc1ccc(Cn2cccn2)cn1,10.3%
5,CN(C)C=C1C(=O)c2ccccc2C1=O,0.8%
6,CC(C)CN1C(=O)c2ccc(NC(=O)c3ccco3)cc2C1=O,6.2%
7,Clc1ccc(CCNc2nc3ccccc3s2)cc1,1.2%
8,COc1cccc(OC)c1C(=O)Oc1ccc2c(c1)O/C(=C\c1ccncc1)C2=O,7.7%
9,COc1ccc(N2CCN(C(=O)COc3ccc4ccccc4c3)CC2)cc1,6.1%
10,COc1cc(C(=O)Oc2cccc(C)c2)cc(OC)c1OC,2.4%
11,O=c1[nH]cnc2ccsc12,-6%
12,c1ccc(Nc2cccc(Nc3ccccc3)c2)cc1,29.3%
13,Cn1ccnc1C(O)c1ccccc1 (centres undefined),15.2%
14,CCOC(=O)C1CCCN(C(=O)c2cn(CC)c(=O)c3cc(OC)c(OC)cc23)C1 (centres undefined),-1.3%
15,O=C(c1ccccc1)c1cc2c(cc1[N+](=O)[O-])OCCO2,10.9%
16,O=C(Nc1cc(S(=O)(=O)N2CCOCC2)ccc1N1CCOCC1)c1ccc(S(=O)(=O)N2CCCCC2)cc1,-10.7%
17,Cc1ccc2[nH]c(=O)c(C(c3nnnn3C3CCCC3)N3CCCc4ccccc43)cc2c1 (centres undefined),61.4% (active)
18,Cc1cc(C(F)F)n2nc(C(=O)Nc3ccccc3Br)nc2n1,-3.5%
19,O=c1[nH]c2ccc(Cl)cc2c(O)c1Cc1ccccc1,3.4%
20,CN1CCN(S(=O)(=O)c2ccc3c(c2)OCCO3)CC1,-4.9%
21,O=C(Nc1cccc(N=Cc2cc(Br)cc(Br)c2O)c1)c1ccco1,53.4% (active)
22,O=C(/C=C/c1ccoc1)c1ccccc1O,17.9%
23,CCCN1C(=O)C(O)(C/C(C)=N/O)c2ccccc21 (centres undefined),3.5%
24,COc1ccc(NC(=O)Cn2cc(S(=O)(=O)Cc3ccccc3)c3ccccc32)c(OC)c1,16.9%
25,Nc1cc(OCC(F)(F)F)cc(OCC(F)(F)F)c1,56.9% (active)

row,SMILES,inhibition
1,Nn1c(SCc2ccccn2)nncc1=O,-1.6%
2,Cc1ccc2nc(C)/c(=N\O)c(C)nc2c1,2.2%
3,O=C(Nc1ccccc1N1CCOCC1)C1Cc2ccccc2CN1C(=O)c1ccco1 (centres undefined),-3.5%
4,COc1ccc(-c2noc(-c3cccnc3)n2)cc1OC,-11.6%
5,CCN(CC)c1ccc(/C=N/N2CCOCC2)cc1,14.3%
6,CCOc1cc(-c2c(C#N)c(N)nc3c2CCCC3)ccc1O,12.6%
7,O/N=C1/CCSc2ccccc21,9.7%
8,O=C(O)Cn1c2ccccc2c2ccccc21,-2.4%
9,C=CCn1c(O)c(CN2CCCCC2)c(C)c(C#N)c1=O,70.2% (active)
10,COc1ccc(Nc2nc(N)nc(CSc3nncn3C)n2)cc1,4.9%
11,Oc1ccc(/C=N/Nc2nc(N3CCCC3)nc(N3CCCC3)n2)cc1O,27%
12,CCCNC(=O)Nc1cc(OCC)c(N2CCOCC2)cc1OCC,58.7% (active)
13,O=C(Cc1cccc2ccccc12)Nc1ccc(OC(F)F)c(Cl)c1,10%
14,CCC(=O)NC(c1ccc(OC)c(OC)c1)c1cc(Cl)c2cccnc2c1O (centres undefined),41.1%
15,O=C(O)C1=C[C@@H](c2ccc3c(c2)OCO3)C[C@@H](OCCCCO)O1,4%
16,CC(C)OC(=O)CN1C(=O)S/C(=C/c2ccc(N3CCCCC3)o2)C1=O,25%
17,CC(C)(C)NC(=O)C(c1ccc(OCC(N)=O)cc1)N(C(=O)c1cccnc1)C1CC1 (centres undefined),-7.4%
18,CCn1nc(C)c(C(=O)Nc2cc(Oc3ccc(Cl)cc3)cc([N+](=O)[O-])c2)c1C,4.3%
19,Cc1cc(C)c2cccc(N)c2n1,64% (active)
20,Cc1c(C(=O)Nc2ccccc2)sc2nc[nH]c(=O)c12,8.6%
21,Cc1ccccc1NCc1ccccc1O,1.6%
22,CCOc1ccc(NC2=C(OC)C(=O)c3ccccc3C2=O)cc1,25.9%
23,O=C(NCC(=O)N1CCCC1)c1cccs1,2%
24,CN(CC#CC1(O)c2ccccc2-c2ccccc21)Cc1ccccc1,0.8%
25,CCOC(=O)C1(Cc2ccccc2C)CCCN(Cc2cn(C)nc2C)C1 (centres undefined),12.5%

row,SMILES,inhibition
1,N#CC1=C(N)Oc2c(sc3ccccc23)C1c1ccco1 (centres undefined),53.1% (active)
2,N#Cc1cccc(N=c2ssnc2Cl)c1,43%
3,O=C(Oc1ccc(-c2cnc3ccccc3n2)cc1)c1ccco1,15.4%
4,NCCN=C1NS(=O)(=O)c2ccccc21,7.4%
5,COc1ccc(C2C(C(=O)c3ccc(C)o3)=C(O)C(=O)N2c2cc(C)on2)cc1OC (centres undefined),-22.3%
6,Cc1nnc(Sc2cc(NCCCO)c([N+](=O)[O-])c3nonc23)s1,39.9%
7,O=C(NC(c1ccccc1)c1cc(Cl)c2cccnc2c1O)c1cccnc1 (centres undefined),23.4%
8,O=C(N/N=C/c1cc([N+](=O)[O-])ccc1O)c1ccc2c(c1)OCCO2,-16.7%
9,COc1ccc(C=C(c2nc3ccccc3s2)c2nc3ccccc3s2)cc1O,31.1%
10,CC1=C(C#N)C(=O)NC(=O)/C1=C\c1ccc(-c2cc(C)c(C)cc2[N+](=O)[O-])o1,52.8% (active)
11,CCNC1=C(Cl)C(=O)c2ccccc2C1=O,15.6%
12,COc1ccc(NCc2cc3ccccc3[nH]c2=O)cc1,59.2% (active)
13,COc1ccccc1NC(=S)NNC(=S)Nc1ccc(OC(F)F)cc1,5.4%
14,COc1ccc(-n2c(C(C)(C)C)csc2=Nc2c(C)n(C)n(-c3ccccc3)c2=O)cc1,5.7%
15,CC(C)(C)NCC(O)COc1ccccc1C(C)(C)C (centres undefined),2.5%
16,COc1cc(C2CC(=O)N3CN(c4ccccc4C)CSC3=C2C#N)cc(OC)c1OC (centres undefined),11.4%
17,O=c1c2ccccc2nc(-c2cccs2)n1-c1cccc2ccccc12,-3.7%
18,CCCN1CCN(CCCNC(=S)Nc2ccc(OC)cc2)CC1,6.6%
19,Cc1nc2ccc(NC(=S)NC3CC3)cc2nc1C,46.4%
20,O=S(=O)(Nc1ccc(N2CCCCC2)cc1)c1ccccc1,0.6%
21,O/N=C/c1cn(-c2ccccc2)nn1,6.9%
22,CCOC(=O)c1c(OCC)[nH]c2c1cc(O)c1ccccc12,54.7% (active)
23,CS(=O)(=O)c1ccc(C(=O)N2CCc3ccccc3C2)cc1,-6.6%
24,O=C(CSc1nc(O)cc(=O)[nH]1)N1c2ccccc2Sc2ccccc21,7.8%
